Compounds without any hit were thinned out: in the full panel of roughly 83,000, 20% have a hit.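 Single-dose data. Exposure time 48 hours. Values below 10 considered active.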 Active and inactive are the calls of the source.
test system: SK-MEL-2 melanoma; experiment: NCI-60 one-dose screen, 48 h (100 = growth as untreated, 0 = no growth, -100 = all killed); conditions: 10 µM
Method: Growth inhibition of the SK-MEL-2 human tumor cell line is measured as a screen for anti-cancer activity. Cells are grown in 96 well plates and exposed to the test compound for 48 hours. Compounds are tested at a single concentration, which is 10^-5 M for most compounds. The reported endpoint is percent growth (GI% or GIPRCNT), where numbers from 0 - 100% represent growth inhibition, and numbers from -100% - 0 represent cell death. For example, a value of 40 represents 60% growth inhibition. A value of 0 means no net growth occurred over the course of the experiment. A value of -40 indicates 40% of cells at the beginning of the experiment died by the end of the experiment. A value of -100 means all cells are dead at the end of the experiment.
NCI-60 Human Tumor Cell Lines Screen was performed using the standard one-dose NCI protocol, which is described in more detail at https://dtp.cancer.gov/discovery_development/nci-60/default.htm.
Compounds with GIPRCNT values below 10 were considered active. Activity score was based on GIPRCNT using the following formula: […]
Score is 0 for GIPRCNT values of 100 or above, 50 for GIPRCNT values of 0, and 100 for GIPRCNT values of -100.

Question: Which growth does the source give for `Clc1ccc(Nc2ccnc(NCCNc3ccnc4cc(Cl)ccc34)n2)cc1` here?
Answer: -76.1% (active)

Question: `CC12O[C@H](C[C@@H](O)[C@H]1O)n1c3ccccc3c3c4c(c5c6ccccc6n2c5c31)C(=O)N(CCCN)C4=O` was tested. Which growth did it give?
Answer: 50.3% (inactive)

Question: Which growth does the source give for `COc1ccc(-c2nc3sc(C4CC4)nn3c2/C=C2/C(=O)Nc3ccc(OC)cc32)cc1` here?
Answer: 49.6% (inactive)

Question: `Clc1cc2c(c(CSc3nc4ccccc4n4cccc34)c1)OCOC2` was tested. Which growth did it give?
Answer: 79.7% (inactive)

Question: With `c1ccc([I+]c2ccccc2)cc1` as the compound, how does the growth read?
Answer: 55.3% (inactive)

Question: Which growth does the source give for `CC(=O)O[C@]1(C)CC[C@H]2[C@H](CNCCc3ccc(Cl)cc3)C(=O)O[C@@H]2C2=C(C)C(=O)C[C@H]21` here?
Answer: 114% (inactive)

Question: For `COc1ccc2c(c1)nc(N)c1c3cccnc3cn21`, which growth is on record?
Answer: 53.2% (inactive)

Question: With `NC1(C(=O)O)CSSC1` as the compound, how does the growth read?
Answer: 111% (inactive)

Question: With `CCCC#CCN(CC)CC` as the compound, how does the growth read?
Answer: 114% (inactive)

Question: Which growth does the source give for `Cc1ccc(N=Nc2c(N)nc(N)[nH]c2=O)cc1C` here?
Answer: 100% (inactive)

Question: Which growth does the source give for `CCCCCCCCCCCCCCCCCCOCC(COCCOCC[N+]1(CCCCCC(=O)[O-])CCCC1)Oc1ncccn1` (stereo not given) here?
Answer: 70.3% (inactive)

Question: With `O=C(C[n+]1ccccc1)c1ccc2ccccc2c1` as the compound, how does the growth read?
Answer: 112% (inactive)

Question: For `COc1cc(/C=C/C(=O)c2ccc(Cl)cc2)ccc1OS(=O)(=O)c1ccc(C)cc1`, which growth is on record?
Answer: 108% (inactive)

Question: For `Cc1ccc(-c2nc(/C=C3/C(=O)N(C)c4ccc(F)cc43)c3ccccn23)cc1`, which growth is on record?
Answer: 115% (inactive)

Question: Which growth does the source give for `N#Cc1cc(-c2cc3ccccc3o2)oc1N` here?
Answer: 10.2% (inactive)

Question: With `Cc1nc2ccccc2c(N)c1-c1cc(C)c2c(C)nc3ccccc3c2n1` as the compound, how does the growth read?
Answer: 96.3% (inactive)

Question: With `N=C(N)c1ccc(-c2ccc(-c3ccco3)o2)cc1` as the compound, how does the growth read?
Answer: 108% (inactive)

Question: With `CCN(CC)Cc1cc(Nc2ccnc3cc(Cl)ccc23)ccc1OC` as the compound, how does the growth read?
Answer: 116% (inactive)

Question: For `COc1cc(-c2cc(C(=O)N3CCN(C(=O)c4ccccc4NCc4cccs4)CC3)nc3cc(-c4ccccc4)nn23)cc(OC)c1OC`, which growth is on record?
Answer: 68.4% (inactive)

Question: For `N#CCCN1C/C(=C/c2ccc(Cl)cc2)C(=O)/C(=C/c2ccc(Cl)cc2)C1`, which growth is on record?
Answer: 19% (inactive)

Question: With `COc1ccc(-c2cc(/C=C/C(=O)c3cc(OC)c(OC)c(OC)c3)[nH]n2)cc1OC` as the compound, how does the growth read?
Answer: 69.9% (inactive)

Question: `COc1cc(-c2nc(-c3nnc(-c4ccc(F)c(Cl)c4)o3)c3ccccn23)cc(OC)c1OC` was tested. Which growth did it give?
Answer: 25.8% (inactive)

Question: With `Cc1cc2c(C)c3cc(C)c(N)cc3nc2cc1N` as the compound, how does the growth read?
Answer: -18.1% (active)

Question: How did the growth turn out when `FC(F)(F)c1ccc2nc(-c3nc(-c4ccccc4)n4ccccc34)[nH]c2c1` was run?
Answer: 81.6% (inactive)

Question: `Cn1c(N)c(N=Nc2ccc(S(=O)(=O)Nc3nccs3)cc2)c(=O)n(C)c1=O` was tested. Which growth did it give?
Answer: 92.4% (inactive)

Question: For `O=C(/C(=C/c1ccccc1)CN1CCCCC1)c1ccccc1`, which growth is on record?
Answer: -67% (active)

Question: With `O=C1/C(=C/c2ccc([N+](=O)[O-])s2)Oc2ccccc21` as the compound, how does the growth read?
Answer: -48.9% (active)

Question: Which growth does the source give for `Cc1cc(C)c2c(n1)sc1c(Nc3ccc(Cl)cc3)ncnc12` here?
Answer: 82.8% (inactive)

Question: Which growth does the source give for `CC/C(=C(/c1ccc(OCCN(C)C)cc1)c1ccc(OC(=O)CCCCC(=O)c2c(C)[nH]c(/C=C3\N=C(c4ccc[nH]4)C=C3OC)c2C)cc1)c1ccccc1` here?
Answer: 69% (inactive)

Question: How did the growth turn out when `CO/N=C(/C(=O)NC1C(=O)N2C(C(=O)O)=C(COC(N)=O)CSC12)c1ccco1` (stereo not given) was run?
Answer: 100% (inactive)

Question: With `CCCCCCCCCCCCCCCCCC(=O)OCCCCCCC` as the compound, how does the growth read?
Answer: 127% (inactive)

Question: How did the growth turn out when `COc1cccc(NC(=O)c2sc3nc4c(cc3c2N)C(O)CCC4)c1` (stereo not given) was run?
Answer: 49.5% (inactive)

Question: How did the growth turn out when `Cc1cccc(Cl)c1NC(=O)c1ccc2nc(NC(=O)NC3CCN(C)CC3)sc2c1` was run?
Answer: 126% (inactive)

Question: With `Cc1c(Cl)cccc1NC(=O)c1sc2nc3c(cc2c1N)C(=O)CCC3` as the compound, how does the growth read?
Answer: 18% (inactive)

Question: With `N#Cc1c(C#N)c(SSc2c(C#N)c(C#N)c(N)n2-c2ccccc2)n(-c2ccccc2)c1N` as the compound, how does the growth read?
Answer: 98.5% (inactive)

Question: With `Cc1ccc(NC(=O)Nc2cccnc2)cc1NC(=O)Nc1cccnc1` as the compound, how does the growth read?
Answer: 83% (inactive)

Question: `Nc1nc(N)c2c(ccc3nccc32)[nH]1` was tested. Which growth did it give?
Answer: 57.6% (inactive)

Question: How did the growth turn out when `O=C1Nc2ccccc2C1=NC1CCCCC1` was run?
Answer: 88.6% (inactive)

Question: Which growth does the source give for `COc1cc(Cl)cc(-c2nn(-c3cccc(NC(=O)Nc4ccc(Cl)c(C(F)(F)F)c4)c3)cc2-c2ccncc2)c1` here?
Answer: -34% (active)

Question: With `COc1ccc2c(c1)C(=O)c1c-2c(=O)n(CCCN(C)C)c2cc(OC)c(OC)cc12` as the compound, how does the growth read?
Answer: 69% (inactive)
